Among the data in PubChem BioAssay are z-score values, retold here.

Unmarked numbers belong to inactive results.

The nature of the test: yeast growth modulation, basal conditions, primary screen, YJM789 clinical isolate, OD600, 24 h (AID 1089).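 Further: growth of clinical yeast isolate S. cerevisiae YJM 789 seeded 1000 cells per well; test concentration not given here.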 Particulars: S. cerevisiae YJM789 growth, higher = more signal, called active from +8 up or from −8 down.
In the case of `COC(=O)[C@@]1(Cc2ccc(F)cc2)[C@H]2c3cc(C(=O)N(C)C)n(CCc4ccc(O)c(O)c4)c3C[C@H]2CN1C(=O)c1ccccc1`, the z-score is 0.278.
Consider `[N-]=[N+]=Nc1ccccc1C[C@]1(C(=O)N2CCOCC2)N=C(c2ccc(OCCCO)cc2)O[C@H]1c1ccccc1N=[N+]=[N-]`, for which the z-score is -3.46.
To `COCCOC(=O)N1C(=O)[C@@]2(c3cc(C#CCCO)ccc31)[C@H](c1ccc(OCCO)cc1)N1[C@H](c3ccccc3)[C@H](c3ccccc3)OC(=O)[C@H]1[C@@H]2C(=O)N1CCCCCCC1` belongs 0.869; to `COC(=O)C(CC#Cc1ccc2c(c1)[C@]1(C(=O)N2)[C@H](c2ccc(OCCO)cc2)N2[C@H](c3ccccc3)[C@H](c3ccccc3)OC(=O)[C@H]2[C@@H]1C(=O)N1CCCCCCC1)C(=O)OC`, 1.37; to `O=C1C[C@@](C(=O)O)(c2ccc([N+](=O)[O-])cc2)[C@@H](c2ccc(CO)cc2)N1C1CCCCC1`, 1.24.
To `C=CC[C@]1(C(=O)NCC(O)CO)COC(c2ccc(OCCCO)cc2)=N1` (stereo not given in full) belongs 0.26.
Take `C=C(COC)C(=O)CC[C@H](OC(=O)c1cccnc1)c1ccc(OCCO)cc1`: the z-score is -0.191.
On to `C=CCNC(=O)[C@H]1[C@@H]2C(=O)O[C@@H](c3ccccc3)[C@@H](c3ccccc3)N2[C@@H](c2ccc(OCCO)cc2)[C@]12C(=O)Nc1ccccc12`, for which the z-score was 1.24.
Turning to `C=CC1c2cc(O)c(OC)cc2CCN1C` (stereo not given), the z-score is -0.763.
Turning to `CC1CC/C=C\[C@H]2OC34C=CCN(c5ccc(Cl)cc5)C(=O)[C@H]3N(CCCCCCO)C(=O)[C@]4(C)C2C(=O)O1` (stereo not given in full), the z-score is -0.0412.
